# Assay results taken from ChEMBL document CHEMBL3988442, “University of Dundee, Small-Polar-MMV Screening Library” (2021).
# Target: Shiga toxin 2 (Escherichia coli O157:H7) (UniProt P09385+P09386)
# Test: E. coli 0.157:H7 Shiga Toxin SOP - stx2 screening assay
# Type: functional
# Parameters: scale not given: direction of the effect not stated beside the values
# Conditions: 30 µM
row,Structure (SMILES),Percent Effect [%]
1,c1ccc(-n2ncc(CNCC3CCCN3c3cccnn3)n2)cc1 (stereo not given),8.59
2,Cc1cccnc1NC(=O)NC(C)Cn1cccn1 (stereo not given),15.4
3,c1cncc(OCC2CN(Cc3ccco3)Cc3nccn3C2)c1 (stereo not given),-17.2
4,Cc1cnc2c(c1NCc1ccncc1)c(=O)n(C)c(=O)n2C,1.78
5,CC(O)CN1CCN(C(=O)c2cc3ccccc3c(=O)[nH]2)CC1 (stereo not given),-10.8
6,COc1ccccc1N1CCC(CNCc2cccc(O)c2)C1 (stereo not given),-10.3
7,COc1ccc(CN2CCc3ncnc(C4CCOC4)c3CC2)cc1 (stereo not given),-53.7
8,COCc1c(C(=O)NC2CCCC2)nnn1-c1ccc(C)cc1,10.2
9,O=S(=O)(CCCN1CCCC1Cn1cccn1)c1ccccc1 (stereo not given),-4.23
10,COCC(=O)NCc1cc(=O)n2c(n1)CN(Cc1ccsc1)CCC2,10
11,Cc1ccc(NC(=O)Cn2cc(I)cn2)cc1,-45.6
12,CC(C)c1nnc2n1CCN(Cc1csc(CC(=O)N(C)C)n1)C2,18.3
13,Cc1cnn(CC2CCCCN2C(=O)Cc2csc(C)n2)c1 (stereo not given),1.16
14,CNc1nc2c(s1)C(c1cccc(F)c1F)CC(=O)N2 (stereo not given),3.28
15,O=C(C1=CCCC1)N1CCC[C@]2(C[C@@H](OCc3ccncc3)CO2)C1,-14.6
16,Cc1ccc(N2CCCN(C(=O)CC3CCCO3)CC2)nn1 (stereo not given),18.1
17,COCC(=O)NCc1cc(=O)n2c(n1)CN(CC1CCOC1)CCC2 (stereo not given),-5.14
18,CCc1nc(CN2CCN(c3ncnc4cc(F)ccc34)CC2)no1,-69.6
19,COCCC(=O)N1CC[C@@H](N(C)C)[C@@H]1Cc1ccccc1,2.6
20,CN(Cc1cccc(F)c1)C1CCN(CCc2ccccn2)CC1,-8.85

row,Structure (SMILES),Percent Effect [%]
1,COc1cc2nc(C)n(CC(=O)O)c(=O)c2cc1OC,-6.96
2,CCCc1n[nH]c(C2CN(C(=O)CCCn3cccn3)CCO2)n1 (stereo not given),-21.7
3,Cc1ccc(N(C)C2CCN(C(=O)CCc3ccco3)CC2)nn1,-5.22
4,CCN1CCN(CC(C)(O)c2cccc(C(F)(F)F)c2)CC1 (stereo not given),6.41
5,CN(CCNC(=O)NCc1ccncc1)C1CCCC1,8.07
6,CN(C)CCO[C@H]1CN(Cc2cccc(C#N)c2)[C@@H]2COC[C@H]12,-21.2
7,O=C(CN(C1=NCCCC1)c1ccccc1)c1ccccc1,-26.2
8,CNc1cc(C)nc(C2CN(Cc3ccc(C)nc3)CCO2)c1 (stereo not given),3.79
9,O=C(NCC1CCSCC1)N(CCCO)C1CCc2ccccc21 (stereo not given),-37.4
10,NC(=O)NCC(=O)N1C[C@H]2CC[C@@H]1CN(Cc1ccccc1)C2,-8.55
11,Cc1cnn(C2CN(CC(=O)NCCc3ccccc3)C2)c1,32.1
12,Nc1cc2c(nn1)CCN(C(=O)c1cccc3c1OCCO3)C2,-28.6
13,Cc1nc([C@@H]2C[C@@H]3CCN(C(=O)Cc4ccsc4)C[C@H]3O2)no1,2.89
14,CC(C)(C)c1cn2nc(N3CCCC3Cn3cncn3)sc2n1 (stereo not given),-12.7
15,CN1CCOC(CNCc2coc(-c3cccs3)n2)C1 (stereo not given),-17.6
16,CCc1c(C)nc2n(c1=O)CC(C(=O)Nc1ccccc1F)CS2 (stereo not given),-4.39
17,CN(Cc1ncc[nH]1)S(=O)(=O)c1cccc(C(=O)N2CCOCC2)c1,-12.2
18,Cc1ccc(CNC(=O)N2CCN(Cc3ccsc3)CC2)n1C,-31.3
19,CC(C)(C)c1n[nH]c(C2CN(C(=O)c3csnn3)CCO2)n1 (stereo not given),5.88
20,Cn1ccnc1CN1CCN(Cc2ccccc2C#N)CC1,7.78
